Results: paper PMC7862700, “An all-to-all approach to the identification of sequence-specific readers for epigenetic DNA modifications on cytosine”

Columns and labels:
Assay in all cases: DAPPL (digital affinity profiling via proximity ligation, sequencing); 10 mM Tris-HCl pH 7.5, 50 mM NaCl, 1 mM DTT, 4% glycerol, room temperature, 30 min; GST-TFs on glutathione beads, 16-mer random dsDNA library, 0.1% formaldehyde crosslink after washing; high values mean tight binding
FLI1 = molecular target: T1, FLI1 (Homo sapiens, UniProt Q01543 1-452); details: protein: recombinant; tags: N-terminal GST; dsDNA, one strand shown
T1 sequence: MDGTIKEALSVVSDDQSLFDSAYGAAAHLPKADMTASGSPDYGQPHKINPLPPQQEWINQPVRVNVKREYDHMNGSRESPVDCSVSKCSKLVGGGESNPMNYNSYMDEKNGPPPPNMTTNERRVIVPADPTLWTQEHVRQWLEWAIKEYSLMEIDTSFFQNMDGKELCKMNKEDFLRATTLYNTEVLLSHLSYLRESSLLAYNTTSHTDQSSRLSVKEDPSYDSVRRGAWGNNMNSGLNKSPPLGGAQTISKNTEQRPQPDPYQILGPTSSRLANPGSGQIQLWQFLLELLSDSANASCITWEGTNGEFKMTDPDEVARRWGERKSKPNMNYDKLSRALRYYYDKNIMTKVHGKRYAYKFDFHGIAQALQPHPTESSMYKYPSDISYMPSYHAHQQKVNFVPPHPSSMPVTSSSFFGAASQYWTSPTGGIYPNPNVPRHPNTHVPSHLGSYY
In short: (§1)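 Human transcription factors were made in yeast as GST fusions, captured on glutathione beads and barcoded with DNA. With a tag-only sample included, the pool was incubated with 200 nmole of a random double-stranded 16-mer DNA library in Tris/NaCl/DTT/glycerol buffer at room temperature for 30 min, then crosslinked with 0.1% formaldehyde after washing, ligated by proximity, amplified and sequenced. For binding signal, each hexamer's read frequency for a factor is divided by its frequency for the tag-only sample.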

ELK1 = molecular target: T2, ELK1 (Homo sapiens, UniProt P19419 1-428); details: protein: recombinant; tags: N-terminal GST; dsDNA, one strand shown
T2 sequence: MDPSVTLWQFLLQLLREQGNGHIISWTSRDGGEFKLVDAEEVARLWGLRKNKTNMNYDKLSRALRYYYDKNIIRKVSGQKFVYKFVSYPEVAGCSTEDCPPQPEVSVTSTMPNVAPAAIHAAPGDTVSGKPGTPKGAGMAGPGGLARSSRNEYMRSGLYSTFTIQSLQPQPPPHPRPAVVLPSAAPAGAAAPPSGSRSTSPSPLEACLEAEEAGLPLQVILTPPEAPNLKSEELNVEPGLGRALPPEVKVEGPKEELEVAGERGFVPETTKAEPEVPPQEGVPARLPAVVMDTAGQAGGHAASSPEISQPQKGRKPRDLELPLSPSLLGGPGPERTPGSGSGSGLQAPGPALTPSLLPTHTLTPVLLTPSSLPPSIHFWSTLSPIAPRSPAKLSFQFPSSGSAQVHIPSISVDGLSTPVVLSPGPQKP
In short: as §1

GABPA = molecular target: T3, GABPA (Homo sapiens, UniProt Q06546 1-454); details: protein: recombinant; tags: N-terminal GST; dsDNA, one strand shown
T3 sequence: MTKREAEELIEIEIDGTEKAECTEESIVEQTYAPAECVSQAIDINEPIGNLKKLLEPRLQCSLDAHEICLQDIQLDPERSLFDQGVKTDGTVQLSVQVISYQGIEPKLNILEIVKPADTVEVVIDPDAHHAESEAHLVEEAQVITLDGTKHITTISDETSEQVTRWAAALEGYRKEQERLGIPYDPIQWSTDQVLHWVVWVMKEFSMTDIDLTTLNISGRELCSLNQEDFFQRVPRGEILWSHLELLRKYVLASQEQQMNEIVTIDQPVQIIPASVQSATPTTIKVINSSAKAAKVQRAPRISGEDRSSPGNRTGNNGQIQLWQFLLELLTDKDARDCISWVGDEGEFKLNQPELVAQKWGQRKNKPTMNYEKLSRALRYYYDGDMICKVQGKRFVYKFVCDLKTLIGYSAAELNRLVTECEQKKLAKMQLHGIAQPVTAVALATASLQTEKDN
In short: as §1

ERG = molecular target: T4, ERG (Homo sapiens, UniProt P11308 1-479); details: protein: recombinant; tags: N-terminal GST; dsDNA, one strand shown
T4 sequence: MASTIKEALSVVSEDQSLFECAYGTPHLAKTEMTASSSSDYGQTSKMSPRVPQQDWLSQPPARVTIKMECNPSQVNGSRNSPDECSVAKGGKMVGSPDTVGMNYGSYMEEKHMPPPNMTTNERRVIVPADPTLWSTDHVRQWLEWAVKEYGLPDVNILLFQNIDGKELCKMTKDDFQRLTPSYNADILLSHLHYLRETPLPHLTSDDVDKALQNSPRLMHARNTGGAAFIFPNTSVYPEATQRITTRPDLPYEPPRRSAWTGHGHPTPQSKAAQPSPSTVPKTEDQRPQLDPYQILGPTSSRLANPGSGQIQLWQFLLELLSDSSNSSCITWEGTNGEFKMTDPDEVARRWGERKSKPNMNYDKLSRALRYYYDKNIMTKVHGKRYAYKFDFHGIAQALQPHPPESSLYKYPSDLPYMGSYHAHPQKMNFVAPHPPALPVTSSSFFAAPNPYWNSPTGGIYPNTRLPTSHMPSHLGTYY
In short: as §1

ELF1 = ELF1 (Homo sapiens, UniProt P32519 1-619); details: protein: recombinant; tags: N-terminal GST; dsDNA, one strand shown
ELF1, sequence (P32519 whole entry): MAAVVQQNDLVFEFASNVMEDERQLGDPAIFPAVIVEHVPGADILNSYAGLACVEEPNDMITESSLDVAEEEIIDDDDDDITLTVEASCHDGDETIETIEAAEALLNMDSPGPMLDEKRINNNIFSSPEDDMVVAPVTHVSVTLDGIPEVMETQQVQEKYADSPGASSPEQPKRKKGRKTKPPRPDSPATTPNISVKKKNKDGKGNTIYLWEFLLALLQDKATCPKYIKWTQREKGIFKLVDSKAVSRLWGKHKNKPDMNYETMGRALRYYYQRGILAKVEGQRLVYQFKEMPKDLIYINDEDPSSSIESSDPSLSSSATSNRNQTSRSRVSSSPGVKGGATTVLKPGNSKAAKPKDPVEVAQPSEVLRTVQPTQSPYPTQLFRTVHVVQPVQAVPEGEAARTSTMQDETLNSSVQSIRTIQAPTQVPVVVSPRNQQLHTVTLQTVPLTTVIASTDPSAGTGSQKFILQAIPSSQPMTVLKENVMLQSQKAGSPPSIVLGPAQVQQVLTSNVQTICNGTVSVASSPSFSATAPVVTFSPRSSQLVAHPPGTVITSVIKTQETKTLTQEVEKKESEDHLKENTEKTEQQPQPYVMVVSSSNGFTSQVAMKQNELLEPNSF
In short: as §1

EHF = molecular target: T5, EHF (Homo sapiens, UniProt Q9NZC4 1-300); details: protein: recombinant; tags: N-terminal GST; dsDNA, one strand shown
T5 sequence: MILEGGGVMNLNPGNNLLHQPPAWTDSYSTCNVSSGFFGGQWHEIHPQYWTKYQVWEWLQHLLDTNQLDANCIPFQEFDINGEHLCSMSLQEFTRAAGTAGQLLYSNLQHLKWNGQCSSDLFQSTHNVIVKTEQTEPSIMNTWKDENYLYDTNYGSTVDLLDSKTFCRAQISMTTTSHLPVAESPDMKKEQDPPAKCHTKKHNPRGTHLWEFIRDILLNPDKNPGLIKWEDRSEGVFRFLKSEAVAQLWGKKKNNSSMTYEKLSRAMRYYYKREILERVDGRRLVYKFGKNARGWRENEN
In short: as §1

SPI1 = SPI1 (Homo sapiens, UniProt P17947 1-270); details: protein: recombinant; tags: N-terminal GST; dsDNA, one strand shown
In short: as §1

SPIB = SPIB (Homo sapiens, UniProt Q01892 1-262); details: protein: recombinant; tags: N-terminal GST; dsDNA, one strand shown
SPIB, sequence (Q01892 whole entry): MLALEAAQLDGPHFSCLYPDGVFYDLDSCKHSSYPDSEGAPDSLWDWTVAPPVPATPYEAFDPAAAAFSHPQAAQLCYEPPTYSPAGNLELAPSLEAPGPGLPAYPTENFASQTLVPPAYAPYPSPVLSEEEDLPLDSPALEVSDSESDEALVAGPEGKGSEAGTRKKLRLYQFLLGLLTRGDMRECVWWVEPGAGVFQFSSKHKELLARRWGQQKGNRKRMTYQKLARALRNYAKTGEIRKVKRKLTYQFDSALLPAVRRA
In short: as §1

ELK3 = molecular target: T6, ELK3 (Homo sapiens, UniProt P41970 1-407); details: protein: recombinant; tags: N-terminal GST; dsDNA, one strand shown
T6 sequence: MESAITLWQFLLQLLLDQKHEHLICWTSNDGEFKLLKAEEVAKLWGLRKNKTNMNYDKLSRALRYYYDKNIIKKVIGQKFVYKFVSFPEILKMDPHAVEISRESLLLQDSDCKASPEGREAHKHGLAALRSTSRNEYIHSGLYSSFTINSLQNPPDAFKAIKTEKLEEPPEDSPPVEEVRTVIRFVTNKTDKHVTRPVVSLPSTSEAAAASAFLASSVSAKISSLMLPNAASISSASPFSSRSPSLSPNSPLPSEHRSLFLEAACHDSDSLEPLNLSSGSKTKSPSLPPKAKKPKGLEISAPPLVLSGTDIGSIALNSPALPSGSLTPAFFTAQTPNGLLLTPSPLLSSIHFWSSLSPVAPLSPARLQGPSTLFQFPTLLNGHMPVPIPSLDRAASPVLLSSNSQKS
In short: as §1

FEV = molecular target: T7, FEV (Homo sapiens, UniProt Q99581 1-238); details: protein: recombinant; tags: N-terminal GST; dsDNA, one strand shown
T7 sequence: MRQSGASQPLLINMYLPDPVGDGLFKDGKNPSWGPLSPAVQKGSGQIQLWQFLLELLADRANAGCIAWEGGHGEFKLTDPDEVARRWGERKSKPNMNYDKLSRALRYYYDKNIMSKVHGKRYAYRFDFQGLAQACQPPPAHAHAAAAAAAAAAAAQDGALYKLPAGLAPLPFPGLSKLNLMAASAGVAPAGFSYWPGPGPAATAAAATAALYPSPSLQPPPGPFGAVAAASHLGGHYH
In short: as §1

ETV5 = ETV5 (Homo sapiens, UniProt P41161 1-510); details: protein: recombinant; tags: N-terminal GST; dsDNA, one strand shown
ETV5, sequence (P41161 whole entry): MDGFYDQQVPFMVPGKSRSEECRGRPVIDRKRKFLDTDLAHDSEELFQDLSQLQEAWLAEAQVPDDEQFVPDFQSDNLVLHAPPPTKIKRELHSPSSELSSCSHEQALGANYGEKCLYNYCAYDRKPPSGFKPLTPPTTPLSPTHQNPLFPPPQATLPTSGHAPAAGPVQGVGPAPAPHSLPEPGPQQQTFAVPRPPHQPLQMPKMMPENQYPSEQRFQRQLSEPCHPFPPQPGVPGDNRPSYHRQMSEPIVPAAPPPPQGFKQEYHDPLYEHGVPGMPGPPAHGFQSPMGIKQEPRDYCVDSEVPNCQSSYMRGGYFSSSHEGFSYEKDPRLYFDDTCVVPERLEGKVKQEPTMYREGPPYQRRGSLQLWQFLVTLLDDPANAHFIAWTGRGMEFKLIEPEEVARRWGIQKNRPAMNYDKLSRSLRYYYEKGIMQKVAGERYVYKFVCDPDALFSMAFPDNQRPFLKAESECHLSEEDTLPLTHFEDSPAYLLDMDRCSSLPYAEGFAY
In short: as §1

HSF1 = HSF1 (Homo sapiens, UniProt Q00613 1-529); details: protein: recombinant; tags: N-terminal GST; chain copies: 3; dsDNA, one strand shown
HSF1, sequence (Q00613 whole entry): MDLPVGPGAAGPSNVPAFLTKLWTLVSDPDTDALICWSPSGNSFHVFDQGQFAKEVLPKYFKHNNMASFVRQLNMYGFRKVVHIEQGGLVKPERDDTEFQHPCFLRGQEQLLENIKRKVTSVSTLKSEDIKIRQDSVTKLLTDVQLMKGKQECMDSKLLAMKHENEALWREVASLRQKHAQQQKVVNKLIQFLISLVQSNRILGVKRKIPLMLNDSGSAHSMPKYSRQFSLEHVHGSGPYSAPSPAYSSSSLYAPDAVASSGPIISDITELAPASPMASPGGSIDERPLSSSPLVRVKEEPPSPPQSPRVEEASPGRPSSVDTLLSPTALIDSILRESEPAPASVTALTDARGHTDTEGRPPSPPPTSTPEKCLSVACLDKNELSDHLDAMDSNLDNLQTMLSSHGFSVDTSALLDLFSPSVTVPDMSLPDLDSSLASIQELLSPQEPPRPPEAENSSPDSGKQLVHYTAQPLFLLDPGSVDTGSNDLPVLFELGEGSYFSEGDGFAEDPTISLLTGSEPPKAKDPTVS
In short: as §1

SPIC = molecular target: T8, SPIC (Homo sapiens, UniProt Q8N5J4 1-248); details: protein: recombinant; tags: N-terminal GST; dsDNA, one strand shown
T8 sequence: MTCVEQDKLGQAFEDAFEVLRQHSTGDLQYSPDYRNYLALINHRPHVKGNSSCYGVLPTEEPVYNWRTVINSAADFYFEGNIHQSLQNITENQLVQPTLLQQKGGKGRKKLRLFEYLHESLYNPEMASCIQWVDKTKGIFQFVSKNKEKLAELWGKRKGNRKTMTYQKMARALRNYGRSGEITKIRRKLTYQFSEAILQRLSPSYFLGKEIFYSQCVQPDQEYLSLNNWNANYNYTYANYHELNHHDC
In short: as §1

ELF4 = ELF4 (Homo sapiens, UniProt Q99607 1-663); details: protein: recombinant; tags: N-terminal GST; dsDNA, one strand shown
ELF4, sequence (Q99607 whole entry): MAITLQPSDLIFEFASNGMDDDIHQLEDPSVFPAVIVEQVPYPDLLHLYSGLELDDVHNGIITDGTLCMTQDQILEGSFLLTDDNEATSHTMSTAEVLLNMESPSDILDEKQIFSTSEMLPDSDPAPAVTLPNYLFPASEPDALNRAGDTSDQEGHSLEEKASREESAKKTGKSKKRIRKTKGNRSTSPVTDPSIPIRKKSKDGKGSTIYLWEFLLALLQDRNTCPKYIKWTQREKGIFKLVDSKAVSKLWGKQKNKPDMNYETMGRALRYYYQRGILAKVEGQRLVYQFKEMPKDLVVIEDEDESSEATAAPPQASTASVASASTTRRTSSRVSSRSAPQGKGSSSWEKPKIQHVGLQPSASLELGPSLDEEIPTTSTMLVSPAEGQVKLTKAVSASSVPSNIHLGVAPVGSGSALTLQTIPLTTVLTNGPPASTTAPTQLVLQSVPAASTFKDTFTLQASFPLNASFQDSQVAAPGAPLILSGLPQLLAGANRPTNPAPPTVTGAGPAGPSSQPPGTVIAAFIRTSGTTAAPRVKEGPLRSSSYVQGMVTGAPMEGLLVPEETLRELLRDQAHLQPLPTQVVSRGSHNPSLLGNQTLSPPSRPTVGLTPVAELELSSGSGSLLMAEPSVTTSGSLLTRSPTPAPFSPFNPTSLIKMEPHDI
In short: as §1

ELK4 = molecular target: T9, ELK4 (Homo sapiens, UniProt P28324-2 1-405); details: protein: recombinant; tags: N-terminal GST; dsDNA, one strand shown
T9 sequence: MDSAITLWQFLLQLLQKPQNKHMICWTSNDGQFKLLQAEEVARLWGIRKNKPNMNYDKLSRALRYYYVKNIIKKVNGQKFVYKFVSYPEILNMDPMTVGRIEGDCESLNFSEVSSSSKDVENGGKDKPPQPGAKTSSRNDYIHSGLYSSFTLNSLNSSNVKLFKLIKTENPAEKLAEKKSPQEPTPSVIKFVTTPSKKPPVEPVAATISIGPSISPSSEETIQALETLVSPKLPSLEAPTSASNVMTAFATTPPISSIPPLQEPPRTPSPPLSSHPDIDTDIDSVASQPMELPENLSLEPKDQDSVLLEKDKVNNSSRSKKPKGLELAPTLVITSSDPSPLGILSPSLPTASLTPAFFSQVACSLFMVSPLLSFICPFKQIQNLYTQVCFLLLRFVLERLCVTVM
In short: as §1

ETV2 = molecular target: T10, ETV2 (Homo sapiens, UniProt O00321 1-342); details: protein: recombinant; tags: N-terminal GST; dsDNA, one strand shown
T10 sequence: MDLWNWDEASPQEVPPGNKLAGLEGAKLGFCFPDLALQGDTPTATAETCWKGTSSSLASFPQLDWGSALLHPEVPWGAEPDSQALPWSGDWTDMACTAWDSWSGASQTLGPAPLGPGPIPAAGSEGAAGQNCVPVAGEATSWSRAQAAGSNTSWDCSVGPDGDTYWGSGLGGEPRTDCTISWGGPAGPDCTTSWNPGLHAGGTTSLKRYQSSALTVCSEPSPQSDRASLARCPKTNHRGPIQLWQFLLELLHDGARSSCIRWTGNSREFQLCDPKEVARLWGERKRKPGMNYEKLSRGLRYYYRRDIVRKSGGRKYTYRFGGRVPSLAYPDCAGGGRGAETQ
In short: as §1

ELF3 = molecular target: T11, ELF3 (Homo sapiens, UniProt P78545 1-371); details: protein: recombinant; tags: N-terminal GST; dsDNA, one strand shown
T11 sequence: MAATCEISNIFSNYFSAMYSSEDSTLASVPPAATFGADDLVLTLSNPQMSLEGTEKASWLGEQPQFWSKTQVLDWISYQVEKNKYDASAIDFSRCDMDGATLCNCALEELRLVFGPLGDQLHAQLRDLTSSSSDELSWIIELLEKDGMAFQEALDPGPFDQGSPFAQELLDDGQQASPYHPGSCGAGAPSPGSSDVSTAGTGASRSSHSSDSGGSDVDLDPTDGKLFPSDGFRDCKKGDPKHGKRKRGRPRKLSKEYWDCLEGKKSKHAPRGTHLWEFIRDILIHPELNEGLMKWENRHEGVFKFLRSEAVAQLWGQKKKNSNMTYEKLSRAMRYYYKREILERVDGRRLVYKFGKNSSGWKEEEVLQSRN
In short: as §1

CRX = CRX (Homo sapiens, UniProt O43186 1-299); details: protein: recombinant; tags: N-terminal GST; dsDNA, one strand shown
CRX, sequence (O43186 whole entry): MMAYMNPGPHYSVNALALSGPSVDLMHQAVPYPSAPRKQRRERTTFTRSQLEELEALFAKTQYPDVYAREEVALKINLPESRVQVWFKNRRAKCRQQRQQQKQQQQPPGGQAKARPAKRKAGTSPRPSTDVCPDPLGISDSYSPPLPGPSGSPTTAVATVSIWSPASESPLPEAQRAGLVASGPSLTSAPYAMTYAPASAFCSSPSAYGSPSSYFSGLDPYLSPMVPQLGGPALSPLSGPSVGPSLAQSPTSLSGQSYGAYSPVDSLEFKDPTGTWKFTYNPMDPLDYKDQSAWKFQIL
In short: as §1

ETV1 = ETV1 (Homo sapiens, UniProt P50549 1-477); details: protein: recombinant; tags: N-terminal GST; dsDNA, one strand shown
ETV1, sequence (P50549 whole entry): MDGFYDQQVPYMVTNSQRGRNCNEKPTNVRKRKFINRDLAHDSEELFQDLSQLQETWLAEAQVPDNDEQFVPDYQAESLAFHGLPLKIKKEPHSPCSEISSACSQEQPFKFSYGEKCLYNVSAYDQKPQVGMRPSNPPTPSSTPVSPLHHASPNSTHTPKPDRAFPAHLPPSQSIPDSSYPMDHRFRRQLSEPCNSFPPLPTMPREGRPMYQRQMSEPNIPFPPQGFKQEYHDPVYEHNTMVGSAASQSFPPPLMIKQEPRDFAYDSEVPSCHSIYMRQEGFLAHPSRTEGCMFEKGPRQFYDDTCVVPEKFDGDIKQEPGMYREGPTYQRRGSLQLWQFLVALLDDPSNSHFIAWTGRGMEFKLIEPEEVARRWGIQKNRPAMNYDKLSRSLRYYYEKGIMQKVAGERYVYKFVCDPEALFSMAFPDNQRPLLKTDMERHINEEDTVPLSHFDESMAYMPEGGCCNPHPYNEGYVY
In short: as §1

Sequence: ATATGG
- binding signal (FLI1): 1.13 fold enrichment (6-mer frequency, TF over GST control)
- binding signal (ELK1): 1.31 fold enrichment (6-mer frequency, TF over GST control)
- binding signal (GABPA): 1.28 fold enrichment (6-mer frequency, TF over GST control)
- binding signal (ERG): 1.36 fold enrichment (6-mer frequency, TF over GST control)
- binding signal (ELF1): 1.26 fold enrichment (6-mer frequency, TF over GST control)
- binding signal (EHF): 1.27 fold enrichment (6-mer frequency, TF over GST control)
- binding signal (SPI1): 1.17 fold enrichment (6-mer frequency, TF over GST control)
- binding signal (SPIB): 1.24 fold enrichment (6-mer frequency, TF over GST control)
- binding signal (ELK3): 1.25 fold enrichment (6-mer frequency, TF over GST control)
- binding signal (FEV): 1.25 fold enrichment (6-mer frequency, TF over GST control)
- binding signal (ETV5): 1.3 fold enrichment (6-mer frequency, TF over GST control)
- binding signal (HSF1): 1.17 fold enrichment (6-mer frequency, TF over GST control)
- binding signal (SPIC): 1.41 fold enrichment (6-mer frequency, TF over GST control)
- binding signal (ELF4): 1.35 fold enrichment (6-mer frequency, TF over GST control)
- binding signal (ELK4): 1.36 fold enrichment (6-mer frequency, TF over GST control)
- binding signal (ETV2): 1.13 fold enrichment (6-mer frequency, TF over GST control)
- binding signal (ELF3): 1.36 fold enrichment (6-mer frequency, TF over GST control)
- binding signal (CRX): 1.19 fold enrichment (6-mer frequency, TF over GST control)
- binding signal (ETV1): 1.17 fold enrichment (6-mer frequency, TF over GST control)
